Reference: PubChem BioAssay (NCI)
About 83,000 compounds went through this panel and 20% of them were active in at least one assay; those are over-represented in the sample as a whole.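 Method: cells in 96-well plates; compound added at one concentration; 48 h incubation; percent growth measured; values under 10 scored active.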 A number with no mark means an inactive call. Activity calls are given as the source filed them.

Columns and labels:
Experiment in all cases: NCI-60 one-dose screen, 48 h (100 = growth as untreated, 0 = no growth, -100 = all killed)
Details in all cases: 10 µM unless noted
DU-145 prostate = tested on: DU-145 prostate
K-562 leukemia = tested on: K-562 leukemia
MALME-3M melanoma = tested on: MALME-3M melanoma
MDA-MB-231 breast = tested on: MDA-MB-231 breast
RXF 393 renal = tested on: RXF 393 renal
SF-268 CNS = tested on: SF-268 CNS
SF-295 CNS = tested on: SF-295 CNS
SF-539 CNS = tested on: SF-539 CNS
UACC-257 melanoma = tested on: UACC-257 melanoma
M14 melanoma = tested on: M14 melanoma
HCT-15 colon = tested on: HCT-15 colon
HT29 colon = tested on: HT29 colon
SNB-75 CNS = tested on: SNB-75 CNS
SNB-19 CNS = tested on: SNB-19 CNS
U251 CNS = tested on: U251 CNS
PC-3 prostate = tested on: PC-3 prostate
SK-MEL-5 melanoma = tested on: SK-MEL-5 melanoma
UACC-62 melanoma = tested on: UACC-62 melanoma
LOX IMVI melanoma = tested on: LOX IMVI melanoma
SK-MEL-28 melanoma = tested on: SK-MEL-28 melanoma

Compound | growth (DU-145 prostate) | growth (K-562 leukemia) | growth (MALME-3M melanoma) | growth (MDA-MB-231 breast) | growth (RXF 393 renal) | growth (SF-268 CNS) | growth (SF-295 CNS) | growth (SF-539 CNS) | growth (UACC-257 melanoma) | growth (M14 melanoma) | growth (HCT-15 colon) | growth (HT29 colon) | growth (SNB-75 CNS) | growth (SNB-19 CNS) | growth (U251 CNS) | growth (PC-3 prostate) | growth (SK-MEL-5 melanoma) | growth (UACC-62 melanoma) | growth (LOX IMVI melanoma) | growth (SK-MEL-28 melanoma)
C[C@@H]1C(=O)N(C[C@@H](Cc2ccccc2)NC(=O)OCc2ccccc2)[C@]1(Cc1ccccc1)C(=O)OCc1ccccc1 | 78.3% | 36.5% | 24.9% | 41.9% | 34.8% | 56.7% | 21.4% | 59.6% | 19.7% | 44.8% | 41.6% | 50.7% | 61.1% | 44.3% | 34.6% | 14.2% | -6.61% (active) | 43.3% | 51.8% | 63.9%
C=CC(=O)Nc1cccc(C)c1Nc1cc(-c2cccnc2Cc2c(C)c(OC)cc(OC)c2C)ncn1 | 11.4% | -11.1% (active) | 66.1% | 21.4% | -0.169% (active) | 6.81% (active) | 43% | 3.02% (active) | 21.4% | 53.4% | 42.3% | 5.04% (active) | 23.9% | 23.3% | -16.1% (active) | 8.05% (active) | 57.9% | 38% | 13.9% | 44.3%
CNC(=O)c1cc(Oc2ccc3nc(Nc4cc(Cl)cc(Cl)c4)ccc3c2)ccn1 | 78% | 19.1% | 64.7% | 34.6% | 92.4% | 59.8% | 47.1% | 75.3% | 53.2% | 38.5% | 41.4% | 15.3% | 70.2% | 75.2% | 58.2% | 40.3% | 51.8% | 44.7% | 45.9% | 61.4%
COc1cc2c(=O)n(CCCn3ccnc3)c3c4cc5c(cc4ccc3c2cc1OC)OCO5 | 15.2% | 24% | 39.9% | 7.7% (active) | -27% (active) | 29% | -18.4% (active) | -20.2% (active) | 3.98% (active) | -4.48% (active) | 10.1% | -24% (active) | 1.74% (active) | 19.3% | -2.14% (active) | 11.6% | -75.9% (active) | -50.9% (active) | -62.4% (active) | 40.1%
O=S(=O)(NCCNc1cc(-c2c(-c3cccc(O)c3)nc3sccn23)ccn1)c1ccc(Cl)cc1 | 67.8% | 42.5% | 94% | 80.6% | 71.7% | 47.9% | 85% | 91.8% | 95.2% | 68.2% | 53.2% | 65.7% | 8.44% (active) | 72.7% | 65.9% | 49.3% | 30.7% | 64.8% | 63.2% | 95.7%
CCNCCNc1cc(-c2ccc(C#N)cc2)c(C#N)c2nc3ccccc3n12 | 33.6% | 23.9% | 51.6% | 6.63% (active) | -10.6% (active) | 35.1% | -64.6% (active) | -77.3% (active) | 57.5% | -6.91% (active) | 33.6% | 4.72% (active) | -20.4% (active) | 51% | -23.4% (active) | 44.7% | 65.7% | -34.8% (active) | -53.9% (active) | -47.7% (active)
C[C@H]1[C@H]2C3=CC[C@@H]4[C@@]5(C)C/C(=C/c6ccncc6)C(=O)C(C)(C)[C@@H]5CC[C@@]4(C)[C@]3(C)CC[C@@]2(C(=O)N2CCN(C)CC2)CC[C@@H]1C | 89.3% | 40.2% | 102% | 81.4% | 83.8% | 82.4% | 87.7% | 83.2% | 83.6% | 65.7% | 66% | 46.9% | 76.3% | 78.2% | 68.8% | 33.9% | 87.7% | 80.2% | 84.3% | 101%
COc1cc2c(cc1OC)-c1ccc3cc4c(cc3c1N(CCN(C)C)C2)OCO4 | 6.23% (active) | 2.7% (active) | 24.3% | -2.8% (active) | -32.7% (active) | 23.6% | -6.18% (active) | -7.83% (active) | 10.4% | -7.62% (active) | 56.7% | -45.8% (active) | -5.56% (active) | 8.26% (active) | -42.9% (active) | 0.178% (active) | -10.9% (active) | 3.42% (active) | -83.2% (active) | 43.7%
